# Assay results reported in paper PMC7862700, “An all-to-all approach to the identification of sequence-specific readers for epigenetic DNA modifications on cytosine”.
# Tests used:
# Test in all cases: DAPPL (digital affinity profiling via proximity ligation, sequencing); 10 mM Tris-HCl pH 7.5, 50 mM NaCl, 1 mM DTT, 4% glycerol, room temperature, 30 min; GST-TFs on glutathione beads, 16-mer random dsDNA library, 0.1% formaldehyde crosslink after washing; high values mean tight binding
# [1] = target: T1, FLI1 (Homo sapiens, UniProt Q01543 1-452); details: protein: recombinant; tags: N-terminal GST; dsDNA, one strand shown
# T1 sequence: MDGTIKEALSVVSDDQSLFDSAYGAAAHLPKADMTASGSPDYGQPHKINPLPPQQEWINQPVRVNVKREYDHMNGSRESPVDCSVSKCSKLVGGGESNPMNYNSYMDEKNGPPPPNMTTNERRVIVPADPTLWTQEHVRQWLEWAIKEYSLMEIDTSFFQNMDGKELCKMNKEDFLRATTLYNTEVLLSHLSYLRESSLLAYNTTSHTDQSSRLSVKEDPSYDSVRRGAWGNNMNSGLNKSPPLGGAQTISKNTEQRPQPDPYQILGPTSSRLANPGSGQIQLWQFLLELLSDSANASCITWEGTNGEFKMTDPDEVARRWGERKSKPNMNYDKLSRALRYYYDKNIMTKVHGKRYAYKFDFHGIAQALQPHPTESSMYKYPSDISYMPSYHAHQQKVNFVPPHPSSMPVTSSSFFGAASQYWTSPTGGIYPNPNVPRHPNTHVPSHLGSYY
# In short: (§1)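 GST fusions of human transcription factors were expressed in yeast and captured with glutathione beads. Once given DNA barcodes and pooled alongside a tag-only sample, they were incubated for 30 min at room temperature with 200 nmole of a random double-stranded 16-mer DNA library in Tris/NaCl/DTT/glycerol buffer, then washed, crosslinked (0.1% formaldehyde), proximity-ligated, PCR-amplified and sequenced on an Illumina NextSeq500. The binding signal of each hexamer is its read frequency for a factor divided by its frequency for the tag-only sample.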
# [2] = target: T2, ELK1 (Homo sapiens, UniProt P19419 1-428); details: protein: recombinant; tags: N-terminal GST; dsDNA, one strand shown
# T2 sequence: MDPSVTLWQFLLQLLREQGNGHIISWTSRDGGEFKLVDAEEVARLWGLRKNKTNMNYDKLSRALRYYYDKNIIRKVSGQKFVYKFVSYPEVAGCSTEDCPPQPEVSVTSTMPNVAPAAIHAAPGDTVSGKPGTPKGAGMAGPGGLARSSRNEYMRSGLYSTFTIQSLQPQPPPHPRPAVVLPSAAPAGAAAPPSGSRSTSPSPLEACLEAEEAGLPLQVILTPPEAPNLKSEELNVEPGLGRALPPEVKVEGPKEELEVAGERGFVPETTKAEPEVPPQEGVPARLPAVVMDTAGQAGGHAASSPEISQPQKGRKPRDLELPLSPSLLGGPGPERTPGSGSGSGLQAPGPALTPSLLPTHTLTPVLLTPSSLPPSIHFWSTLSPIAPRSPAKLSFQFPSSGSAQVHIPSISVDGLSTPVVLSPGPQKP
# In short: as §1
# [3] = target: T3, GABPA (Homo sapiens, UniProt Q06546 1-454); details: protein: recombinant; tags: N-terminal GST; dsDNA, one strand shown
# T3 sequence: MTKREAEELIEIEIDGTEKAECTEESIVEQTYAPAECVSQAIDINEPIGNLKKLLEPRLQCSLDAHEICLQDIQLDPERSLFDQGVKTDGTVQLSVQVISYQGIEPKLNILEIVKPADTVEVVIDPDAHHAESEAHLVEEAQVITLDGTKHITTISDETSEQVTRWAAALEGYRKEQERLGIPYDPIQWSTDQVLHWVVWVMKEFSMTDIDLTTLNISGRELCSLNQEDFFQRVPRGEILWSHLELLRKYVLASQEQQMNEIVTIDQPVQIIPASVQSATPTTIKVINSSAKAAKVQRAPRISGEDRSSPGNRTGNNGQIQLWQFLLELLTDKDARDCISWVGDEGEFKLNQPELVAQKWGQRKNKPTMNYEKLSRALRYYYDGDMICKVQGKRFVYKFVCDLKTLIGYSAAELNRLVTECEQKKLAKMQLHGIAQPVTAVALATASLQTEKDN
# In short: as §1
# [4] = target: T4, ERG (Homo sapiens, UniProt P11308 1-479); details: protein: recombinant; tags: N-terminal GST; dsDNA, one strand shown
# T4 sequence: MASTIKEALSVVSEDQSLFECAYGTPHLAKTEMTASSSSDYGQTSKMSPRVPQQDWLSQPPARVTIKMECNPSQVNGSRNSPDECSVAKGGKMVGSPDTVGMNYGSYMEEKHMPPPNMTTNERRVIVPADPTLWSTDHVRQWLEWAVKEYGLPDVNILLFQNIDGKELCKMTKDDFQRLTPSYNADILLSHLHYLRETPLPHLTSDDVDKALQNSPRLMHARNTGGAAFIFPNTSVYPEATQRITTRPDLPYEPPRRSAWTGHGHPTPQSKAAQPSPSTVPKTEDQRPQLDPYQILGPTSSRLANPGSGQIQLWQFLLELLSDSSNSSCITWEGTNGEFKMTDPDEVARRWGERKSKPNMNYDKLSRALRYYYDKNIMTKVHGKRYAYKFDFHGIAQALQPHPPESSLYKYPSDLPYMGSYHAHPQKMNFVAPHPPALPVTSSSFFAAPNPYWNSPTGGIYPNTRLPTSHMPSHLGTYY
# In short: as §1
# [5] = target: ELF1 (Homo sapiens, UniProt P32519 1-619); details: protein: recombinant; tags: N-terminal GST; dsDNA, one strand shown
# In short: as §1
# [6] = target: T5, EHF (Homo sapiens, UniProt Q9NZC4 1-300); details: protein: recombinant; tags: N-terminal GST; dsDNA, one strand shown
# T5 sequence: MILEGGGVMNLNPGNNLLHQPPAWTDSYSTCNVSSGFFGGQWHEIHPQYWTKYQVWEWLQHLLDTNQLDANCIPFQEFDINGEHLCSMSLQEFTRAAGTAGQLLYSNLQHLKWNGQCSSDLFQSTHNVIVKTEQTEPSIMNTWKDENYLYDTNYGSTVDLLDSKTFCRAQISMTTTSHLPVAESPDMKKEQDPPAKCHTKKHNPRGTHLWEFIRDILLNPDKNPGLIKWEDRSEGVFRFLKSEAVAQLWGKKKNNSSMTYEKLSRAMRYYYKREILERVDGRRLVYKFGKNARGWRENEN
# In short: as §1
# [7] = target: SPI1 (Homo sapiens, UniProt P17947 1-270); details: protein: recombinant; tags: N-terminal GST; dsDNA, one strand shown
# In short: as §1
# [8] = target: SPIB (Homo sapiens, UniProt Q01892 1-262); details: protein: recombinant; tags: N-terminal GST; dsDNA, one strand shown
# In short: as §1
# [9] = target: T6, ELK3 (Homo sapiens, UniProt P41970 1-407); details: protein: recombinant; tags: N-terminal GST; dsDNA, one strand shown
# T6 sequence: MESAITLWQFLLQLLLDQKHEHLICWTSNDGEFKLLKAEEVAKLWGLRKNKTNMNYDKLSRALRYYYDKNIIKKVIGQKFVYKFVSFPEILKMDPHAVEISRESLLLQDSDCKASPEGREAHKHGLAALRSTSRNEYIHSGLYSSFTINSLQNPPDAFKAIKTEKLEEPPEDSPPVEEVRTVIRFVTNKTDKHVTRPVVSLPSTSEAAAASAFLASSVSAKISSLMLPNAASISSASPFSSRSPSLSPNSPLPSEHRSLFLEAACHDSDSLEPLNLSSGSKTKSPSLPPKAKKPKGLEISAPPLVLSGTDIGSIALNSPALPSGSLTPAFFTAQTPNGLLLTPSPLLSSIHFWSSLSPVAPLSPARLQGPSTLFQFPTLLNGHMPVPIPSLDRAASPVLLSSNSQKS
# In short: as §1
# [10] = target: T7, FEV (Homo sapiens, UniProt Q99581 1-238); details: protein: recombinant; tags: N-terminal GST; dsDNA, one strand shown
# T7 sequence: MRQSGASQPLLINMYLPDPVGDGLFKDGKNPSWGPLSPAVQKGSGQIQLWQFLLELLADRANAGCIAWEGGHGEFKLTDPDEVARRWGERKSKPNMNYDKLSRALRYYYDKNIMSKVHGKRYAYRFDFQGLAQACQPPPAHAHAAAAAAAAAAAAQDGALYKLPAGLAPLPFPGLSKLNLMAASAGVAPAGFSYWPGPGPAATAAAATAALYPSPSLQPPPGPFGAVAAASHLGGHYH
# In short: as §1
# [11] = target: ETV5 (Homo sapiens, UniProt P41161 1-510); details: protein: recombinant; tags: N-terminal GST; dsDNA, one strand shown
# In short: as §1
# [12] = target: HSF1 (Homo sapiens, UniProt Q00613 1-529); details: protein: recombinant; tags: N-terminal GST; chain copies: 3; dsDNA, one strand shown
# In short: as §1
# [13] = target: T8, SPIC (Homo sapiens, UniProt Q8N5J4 1-248); details: protein: recombinant; tags: N-terminal GST; dsDNA, one strand shown
# T8 sequence: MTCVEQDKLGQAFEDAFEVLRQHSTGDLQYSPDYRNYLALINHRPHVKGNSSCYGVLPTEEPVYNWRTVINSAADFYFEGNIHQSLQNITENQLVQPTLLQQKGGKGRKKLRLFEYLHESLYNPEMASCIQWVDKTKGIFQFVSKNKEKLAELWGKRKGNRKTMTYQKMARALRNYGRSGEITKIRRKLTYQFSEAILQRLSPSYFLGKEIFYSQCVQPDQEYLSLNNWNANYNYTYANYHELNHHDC
# In short: as §1
# [14] = target: ELF4 (Homo sapiens, UniProt Q99607 1-663); details: protein: recombinant; tags: N-terminal GST; dsDNA, one strand shown
# In short: as §1
# [15] = target: T9, ELK4 (Homo sapiens, UniProt P28324-2 1-405); details: protein: recombinant; tags: N-terminal GST; dsDNA, one strand shown
# T9 sequence: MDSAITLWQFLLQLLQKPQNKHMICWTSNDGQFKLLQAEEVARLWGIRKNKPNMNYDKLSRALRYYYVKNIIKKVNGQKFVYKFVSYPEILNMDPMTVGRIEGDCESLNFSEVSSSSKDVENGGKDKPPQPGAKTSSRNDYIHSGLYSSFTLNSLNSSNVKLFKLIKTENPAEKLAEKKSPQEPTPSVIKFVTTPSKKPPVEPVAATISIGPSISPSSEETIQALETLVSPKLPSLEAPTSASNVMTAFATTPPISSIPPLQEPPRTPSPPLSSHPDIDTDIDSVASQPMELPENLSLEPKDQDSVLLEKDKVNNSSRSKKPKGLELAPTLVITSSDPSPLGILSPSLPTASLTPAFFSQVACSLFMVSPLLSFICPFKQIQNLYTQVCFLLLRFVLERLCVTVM
# In short: as §1
# [16] = target: T10, ETV2 (Homo sapiens, UniProt O00321 1-342); details: protein: recombinant; tags: N-terminal GST; dsDNA, one strand shown
# T10 sequence: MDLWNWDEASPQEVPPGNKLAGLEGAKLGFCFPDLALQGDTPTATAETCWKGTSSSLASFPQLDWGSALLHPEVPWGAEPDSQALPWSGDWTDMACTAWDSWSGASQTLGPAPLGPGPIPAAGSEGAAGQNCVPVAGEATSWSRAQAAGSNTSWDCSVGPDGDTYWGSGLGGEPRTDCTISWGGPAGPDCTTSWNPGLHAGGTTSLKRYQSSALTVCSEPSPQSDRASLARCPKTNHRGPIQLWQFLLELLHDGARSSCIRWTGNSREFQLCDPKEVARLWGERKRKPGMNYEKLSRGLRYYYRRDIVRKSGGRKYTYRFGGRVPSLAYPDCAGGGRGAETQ
# In short: as §1
# [17] = target: T11, ELF3 (Homo sapiens, UniProt P78545 1-371); details: protein: recombinant; tags: N-terminal GST; dsDNA, one strand shown
# T11 sequence: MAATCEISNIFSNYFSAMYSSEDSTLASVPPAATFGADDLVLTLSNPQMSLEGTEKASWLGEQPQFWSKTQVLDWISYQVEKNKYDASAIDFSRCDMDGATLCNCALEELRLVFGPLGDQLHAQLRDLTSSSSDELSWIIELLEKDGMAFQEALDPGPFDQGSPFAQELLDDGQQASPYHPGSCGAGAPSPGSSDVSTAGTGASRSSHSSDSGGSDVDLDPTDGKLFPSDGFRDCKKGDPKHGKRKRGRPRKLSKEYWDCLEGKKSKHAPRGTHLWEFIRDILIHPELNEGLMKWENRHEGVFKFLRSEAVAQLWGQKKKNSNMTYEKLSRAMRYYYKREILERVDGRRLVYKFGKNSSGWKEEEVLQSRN
# In short: as §1
# [18] = target: CRX (Homo sapiens, UniProt O43186 1-299); details: protein: recombinant; tags: N-terminal GST; dsDNA, one strand shown
# In short: as §1
# [19] = target: ETV1 (Homo sapiens, UniProt P50549 1-477); details: protein: recombinant; tags: N-terminal GST; dsDNA, one strand shown
# In short: as §1
# SPIB, sequence (Q01892 whole entry): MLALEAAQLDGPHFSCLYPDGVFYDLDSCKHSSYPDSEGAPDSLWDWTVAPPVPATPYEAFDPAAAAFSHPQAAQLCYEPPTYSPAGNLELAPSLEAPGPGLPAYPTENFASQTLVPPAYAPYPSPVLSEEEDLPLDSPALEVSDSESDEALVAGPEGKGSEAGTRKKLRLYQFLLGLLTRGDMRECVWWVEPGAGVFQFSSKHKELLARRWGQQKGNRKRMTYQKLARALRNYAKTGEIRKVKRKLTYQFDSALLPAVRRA
# ETV1, sequence (P50549 whole entry): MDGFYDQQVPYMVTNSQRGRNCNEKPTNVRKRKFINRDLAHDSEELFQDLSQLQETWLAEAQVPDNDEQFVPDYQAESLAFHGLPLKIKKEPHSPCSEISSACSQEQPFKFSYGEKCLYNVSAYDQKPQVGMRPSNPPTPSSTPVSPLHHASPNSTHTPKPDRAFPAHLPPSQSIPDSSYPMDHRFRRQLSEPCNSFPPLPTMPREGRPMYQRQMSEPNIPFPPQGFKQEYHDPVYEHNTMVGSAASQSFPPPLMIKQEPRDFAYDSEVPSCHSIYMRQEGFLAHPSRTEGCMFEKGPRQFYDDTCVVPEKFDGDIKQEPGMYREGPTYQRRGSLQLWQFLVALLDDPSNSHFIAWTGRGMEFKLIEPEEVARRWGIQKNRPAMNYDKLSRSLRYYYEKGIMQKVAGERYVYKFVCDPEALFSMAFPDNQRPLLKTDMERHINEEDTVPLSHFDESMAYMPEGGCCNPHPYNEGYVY
# HSF1, sequence (Q00613 whole entry): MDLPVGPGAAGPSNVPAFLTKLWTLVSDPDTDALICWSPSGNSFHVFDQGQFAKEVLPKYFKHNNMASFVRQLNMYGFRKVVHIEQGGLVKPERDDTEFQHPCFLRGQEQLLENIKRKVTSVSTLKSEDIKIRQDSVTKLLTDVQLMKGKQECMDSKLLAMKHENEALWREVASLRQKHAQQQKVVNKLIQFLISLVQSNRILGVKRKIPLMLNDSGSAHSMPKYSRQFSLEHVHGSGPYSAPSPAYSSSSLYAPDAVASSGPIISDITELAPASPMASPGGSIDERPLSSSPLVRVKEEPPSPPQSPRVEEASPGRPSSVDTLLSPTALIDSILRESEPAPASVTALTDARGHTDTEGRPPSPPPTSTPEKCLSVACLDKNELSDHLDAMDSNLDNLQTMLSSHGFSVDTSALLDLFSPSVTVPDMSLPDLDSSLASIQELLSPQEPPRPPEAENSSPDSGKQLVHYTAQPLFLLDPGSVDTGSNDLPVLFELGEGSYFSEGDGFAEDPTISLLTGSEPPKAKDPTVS
# ETV5, sequence (P41161 whole entry): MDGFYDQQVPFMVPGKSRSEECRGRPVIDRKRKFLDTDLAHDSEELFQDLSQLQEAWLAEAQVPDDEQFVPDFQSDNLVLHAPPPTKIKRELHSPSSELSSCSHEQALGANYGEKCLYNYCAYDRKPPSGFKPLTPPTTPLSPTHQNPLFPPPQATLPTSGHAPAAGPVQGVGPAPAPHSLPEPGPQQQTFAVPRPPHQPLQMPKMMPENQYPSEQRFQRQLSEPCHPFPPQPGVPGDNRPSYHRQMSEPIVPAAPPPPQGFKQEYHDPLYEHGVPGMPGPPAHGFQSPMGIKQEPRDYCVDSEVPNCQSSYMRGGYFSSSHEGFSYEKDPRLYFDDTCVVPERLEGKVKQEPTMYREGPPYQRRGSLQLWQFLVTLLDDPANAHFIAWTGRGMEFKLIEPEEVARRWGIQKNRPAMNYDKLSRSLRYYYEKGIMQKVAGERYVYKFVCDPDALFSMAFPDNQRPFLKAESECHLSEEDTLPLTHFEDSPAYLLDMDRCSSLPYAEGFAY
# ELF1, sequence (P32519 whole entry): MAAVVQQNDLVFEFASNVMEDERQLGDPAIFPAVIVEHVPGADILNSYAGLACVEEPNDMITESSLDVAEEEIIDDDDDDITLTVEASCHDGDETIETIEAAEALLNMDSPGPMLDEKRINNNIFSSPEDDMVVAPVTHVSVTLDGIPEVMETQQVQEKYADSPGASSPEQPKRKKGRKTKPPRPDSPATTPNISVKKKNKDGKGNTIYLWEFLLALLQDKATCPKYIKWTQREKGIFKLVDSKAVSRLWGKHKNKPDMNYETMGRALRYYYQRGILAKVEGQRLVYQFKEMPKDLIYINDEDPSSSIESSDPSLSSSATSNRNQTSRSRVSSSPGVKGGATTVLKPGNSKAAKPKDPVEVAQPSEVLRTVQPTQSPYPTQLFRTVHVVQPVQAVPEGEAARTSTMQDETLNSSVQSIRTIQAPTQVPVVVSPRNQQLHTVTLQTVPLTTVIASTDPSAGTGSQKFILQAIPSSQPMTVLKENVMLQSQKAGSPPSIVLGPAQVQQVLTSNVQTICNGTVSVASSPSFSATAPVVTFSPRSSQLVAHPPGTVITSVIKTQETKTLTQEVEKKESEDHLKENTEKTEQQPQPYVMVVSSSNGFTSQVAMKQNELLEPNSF
# ELF4, sequence (Q99607 whole entry): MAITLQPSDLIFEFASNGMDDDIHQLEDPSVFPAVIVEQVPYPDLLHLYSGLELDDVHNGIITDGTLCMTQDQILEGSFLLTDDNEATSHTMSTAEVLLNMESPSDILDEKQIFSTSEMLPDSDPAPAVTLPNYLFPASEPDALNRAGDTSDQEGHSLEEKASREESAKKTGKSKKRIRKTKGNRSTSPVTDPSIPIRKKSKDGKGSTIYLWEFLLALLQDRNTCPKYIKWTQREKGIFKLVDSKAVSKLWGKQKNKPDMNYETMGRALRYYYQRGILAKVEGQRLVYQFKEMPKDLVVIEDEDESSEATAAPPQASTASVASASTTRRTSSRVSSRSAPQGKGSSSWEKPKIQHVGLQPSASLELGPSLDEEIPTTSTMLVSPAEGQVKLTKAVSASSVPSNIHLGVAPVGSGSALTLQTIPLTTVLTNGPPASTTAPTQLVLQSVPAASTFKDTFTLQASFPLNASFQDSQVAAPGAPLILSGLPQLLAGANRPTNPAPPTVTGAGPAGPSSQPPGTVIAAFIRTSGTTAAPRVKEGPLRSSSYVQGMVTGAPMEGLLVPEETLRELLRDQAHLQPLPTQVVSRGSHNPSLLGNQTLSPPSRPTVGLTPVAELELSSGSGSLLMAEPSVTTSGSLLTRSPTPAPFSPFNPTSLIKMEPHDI
# CRX, sequence (O43186 whole entry): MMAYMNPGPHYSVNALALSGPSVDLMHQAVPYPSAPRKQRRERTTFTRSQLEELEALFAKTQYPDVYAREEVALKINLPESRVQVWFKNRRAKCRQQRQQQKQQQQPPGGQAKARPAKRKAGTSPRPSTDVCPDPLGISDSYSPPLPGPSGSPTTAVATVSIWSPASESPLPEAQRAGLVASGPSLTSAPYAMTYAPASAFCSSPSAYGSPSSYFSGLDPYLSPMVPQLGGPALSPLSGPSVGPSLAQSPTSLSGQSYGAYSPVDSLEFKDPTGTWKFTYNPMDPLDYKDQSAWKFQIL
sequence,measurement,setting,value
CTCGAT,binding signal,[1],"1.48 fold enrichment (6-mer frequency, TF over GST control)"
same,binding signal,[2],"1.38 fold enrichment (6-mer frequency, TF over GST control)"
same,binding signal,[3],"1.32 fold enrichment (6-mer frequency, TF over GST control)"
same,binding signal,[4],"1.26 fold enrichment (6-mer frequency, TF over GST control)"
same,binding signal,[5],"1.49 fold enrichment (6-mer frequency, TF over GST control)"
same,binding signal,[6],"1.27 fold enrichment (6-mer frequency, TF over GST control)"
same,binding signal,[7],"1.36 fold enrichment (6-mer frequency, TF over GST control)"
same,binding signal,[8],"1.49 fold enrichment (6-mer frequency, TF over GST control)"
same,binding signal,[9],"1.18 fold enrichment (6-mer frequency, TF over GST control)"
same,binding signal,[10],"1.29 fold enrichment (6-mer frequency, TF over GST control)"
same,binding signal,[11],"1.3 fold enrichment (6-mer frequency, TF over GST control)"
same,binding signal,[12],"2.06 fold enrichment (6-mer frequency, TF over GST control)"
same,binding signal,[13],"1.46 fold enrichment (6-mer frequency, TF over GST control)"
same,binding signal,[14],"1.43 fold enrichment (6-mer frequency, TF over GST control)"
same,binding signal,[15],"1.59 fold enrichment (6-mer frequency, TF over GST control)"
same,binding signal,[16],"1.25 fold enrichment (6-mer frequency, TF over GST control)"
same,binding signal,[17],"1.09 fold enrichment (6-mer frequency, TF over GST control)"
same,binding signal,[18],"1.48 fold enrichment (6-mer frequency, TF over GST control)"
same,binding signal,[19],"1.27 fold enrichment (6-mer frequency, TF over GST control)"
